About 2,400 (100%) of roughly 2,400 compounds were called active.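 How the source made its calls: active means ratio percent of control, averaged over triplicates, above buffer control mean plus 5 SD (cut at about 64% in these data); inactive means the rest.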 The set was probably picked from earlier hits. Only a sample is shown.

In the test the target is Potassium channel subfamily K member 3 (Homo sapiens) (UniProt O14649). Kind of test: TASK1 potassium channel blockade, triplicate retest – CHO cells, FluxOR thallium flux, confirmation (AID 651638).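 Further: ratio is the fluorescence rise from min to max over baseline after thallium stimulus.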 The settings on record: CHO-KCNK3 thallium flux, FluxOR fluorescence, at 10 µM, stronger effect = higher value.
Sequence of Potassium channel subfamily K member 3 (Homo sapiens) (O14649 whole entry, looked up): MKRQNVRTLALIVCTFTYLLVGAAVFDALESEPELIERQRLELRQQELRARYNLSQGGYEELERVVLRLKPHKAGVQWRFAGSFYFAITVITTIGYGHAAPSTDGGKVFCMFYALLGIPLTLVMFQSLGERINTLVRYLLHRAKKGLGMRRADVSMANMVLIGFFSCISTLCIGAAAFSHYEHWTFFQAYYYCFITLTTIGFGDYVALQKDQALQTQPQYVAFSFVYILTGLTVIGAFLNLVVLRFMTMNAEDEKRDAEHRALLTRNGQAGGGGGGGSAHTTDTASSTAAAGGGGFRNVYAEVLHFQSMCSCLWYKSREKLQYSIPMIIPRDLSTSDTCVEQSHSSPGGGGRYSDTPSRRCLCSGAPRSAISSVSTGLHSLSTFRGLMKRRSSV
In the case of `COc1ccccc1C1=NCc2nnc(CSC)n2-c2ccc(Cl)cc21`, the ratio percent of control was 54.7% (active).
For `CCCCCCN=C(CC)c1c(O)n(CCCC)c(=O)[nH]c1=O`, the ratio percent of control is 129% (active).
`CCOC(=O)C1SC2(C(F)(F)C(F)F)CC1(O)c1c(c(OC)c3occc3c1OC)O2` (stereo not drawn): the ratio percent of control was 112% [0% buffer, 100% carvedilol maximal block] (active).
